{"source": "PubChem BioAssay (NCATS)", "note": "Records with an inconclusive call do not appear. Active and inactive are the calls of the source. Unless noted, the call rests on the fitted dose curve; in most records, active means well fitted inhibition curve with a large enough effect; inconclusive means small, poorly fitted or top-dose-only effect; inactive means no such curve, though single readings can be large or run the other way. Potency means the concentration at half of the fitted maximal effect.", "data": [{"test": "S16 Schwann cell PMP22 intronic element firefly luciferase assay (AID 624032); further: nearly all actives have a fitted effect of over 30% in size", "conditions": "S16 rat Schwann cells, PMP22 element FLuc, 24 h; series mostly up to 57.5 µM; activity change, negative = inhibition: at the top concentration", "how_it_was_run": "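Luciferase reporter of PMP22 intronic-element expression in stably transfected S16 rat Schwann cells, read by ONE-Glo luminescence after 24 h compound exposure at 37 C. Activity scaled between DMSO (0%) and positive-control PTC124; concentration-effect curves quality-classified.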", "values": [{"smiles": "IC(I)I", "activity change, negative = inhibition": "4.39% (inactive)"}, {"smiles": "CCCCC(C)(O)C/C=C/[C@H]1[C@H](O)CC(=O)[C@@H]1CCCCCCC(=O)OC", "note": "(some centres not stated)", "Potency": "0.181 µM (active)"}, {"smiles": "CCC(=O)NCCC1CCc2ccc3c(c21)CCO3", "note": "(configuration not stated)", "activity change, negative = inhibition": "-17.2% (inactive)"}, {"smiles": "CC1(C)S[C@@H]2[C@H](NC(=O)[C@@H](NC(=O)N3CCNC3=O)c3ccccc3)C(=O)N2[C@H]1C(=O)O", "activity change, negative = inhibition": "14.6% [at 25.7 µM] (inactive)"}, {"smiles": "CCCCC(CC)COC(=O)CC(C(=O)OCC(CC)CCCC)S(=O)(=O)O", "note": "(configuration not stated)", "activity change, negative = inhibition": "13.7% (inactive)"}, {"smiles": "CC(Cc1ccc(O)c(O)c1)C(C)Cc1ccc(O)c(O)c1", "note": "(configuration not stated)", "Potency": "8.09 µM (active)"}, {"smiles": "CC1(C)C(C=C(Cl)Cl)C1C(=O)OCc1cccc(Oc2ccccc2)c1", "note": "(configuration not stated)", "activity change, negative = inhibition": "6.25% (inactive)"}, {"smiles": "O=C(COc1ccc(Cl)cc1)OCCNC12CC3CC(CC(C3)C1)C2", "activity change, negative = inhibition": "19.1% (inactive)"}, {"smiles": "CC1=C(/C=C/C(C)=C/C=C/C(C)=C/C=C/C=C(C)/C=C/C=C(C)/C=C/C2=C(C)CCCC2(C)C)C(C)(C)CCC1", "activity change, negative = inhibition": "-16.6% (inactive)"}, {"smiles": "O=C(Nc1ccc(Br)cc1)c1cc(Br)c(Br)s1", "activity change, negative = inhibition": "105% (inactive)"}, {"smiles": "Nc1ncnc2c1ncn2[C@@H]1O[C@H](COP(=O)(O)OP(=O)(O)OP(=O)(O)O)[C@@H](O)[C@H]1O", "activity change, negative = inhibition": "-21.8% (inactive)"}, {"smiles": "CCCC(=O)O[C@]1(C(=O)CCl)[C@H](C)C[C@@H]2[C@H]3CCC4=CC(=O)C=C[C@]4(C)[C@@]3(F)C(=O)C[C@@]21C", "activity change, negative = inhibition": "1.02% (inactive)"}, {"smiles": "CN(C)CCCN1c2ccccc2C(C)(C)c2ccccc21", "activity change, negative = inhibition": "-7.48% (inactive)"}, {"smiles": "O=C(O)CN(CCN(CC(=O)O)CC(=O)O)CC(=O)O", "activity change, negative = inhibition": "-7.12% (inactive)"}, {"smiles": "COCC(=O)Nc1cc(Sc2ccccc2)ccc1N=C(NC(=O)OC)NC(=O)OC", "activity change, negative = inhibition": "14.9% (inactive)"}, {"smiles": "Oc1cc(O)c2c(c1)OC(c1ccc(O)c(O)c1)C(O)C2", "note": "(configuration not stated)", "activity change, negative = inhibition": "-9.35% (inactive)"}, {"smiles": "C#C[C@]1(O)CC[C@H]2[C@@H]3CCC4=CCCC[C@@H]4[C@H]3C(=C)C[C@@]21CC", "activity change, negative = inhibition": "-54.6% (inactive)"}, {"smiles": "COC(C(=O)C(O)C(C)O)C1Cc2cc3cc(OC4CC(OC5CC(O)C(O)C(C)O5)C(O)C(C)O4)c(C)c(O)c3c(O)c2C(=O)C1OC1CC(OC2CC(OC3CC(C)(O)C(O)C(C)O3)C(O)C(C)O2)C(O)C(C)O1", "note": "(configuration not stated)", "activity change, negative = inhibition": "37.9% (inactive)"}, {"smiles": "Cc1ccccc1OCC(O)CNCCOc1ccc(C(N)=O)cc1", "note": "(configuration not stated)", "activity change, negative = inhibition": "22.9% (inactive)"}, {"smiles": "Clc1cc(Cl)c(OCC#CI)cc1Cl", "Potency": "28.7 µM (active)"}, {"smiles": "C=C1C(=CC=C2CCC[C@@]3(C)[C@@H]2CC[C@H]3[C@H](C)CCCC(C)C)C[C@@H](O)C[C@@H]1O", "Potency": "0.0287 µM (active)"}, {"smiles": "Cc1c(C)c2c(c(C)c1O)CC[C@@](C)(CCC[C@H](C)CCC[C@H](C)CCCC(C)C)O2", "activity change, negative = inhibition": "1.31% (inactive)"}, {"smiles": "CCCCCCCCCCCCCC[n+]1ccc(C)cc1", "Potency": "2.56 µM (active)"}, {"smiles": "CN1C(=O)CN2CCc3ccccc3C2c2cc(Cl)ccc21", "note": "(configuration not stated)", "activity change, negative = inhibition": "-22.5% (inactive)"}]}, {"test": "S16 Schwann cell PMP22 intronic element beta-lactamase assay (AID 624044; calls by dose curve; further: nearly all actives have a fitted effect of over 15% in size;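 on ratio activity, negative = inhibition: 0% = DMSO and -100% = potassium clavulanate positive control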)", "conditions": "S16 rat Schwann cells, PMP22 element beta-lactamase FRET, 24 h; series mostly up to 38.3 µM; ratio activity, negative = inhibition: at the top concentration", "how_it_was_run": "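Rat S16 Schwann cells with beta-Lac driven by a PMP22 intronic element, compound-treated 24 h at 37 °C. LiveBLAzer FRET B/G read: 460 nm normalized to potassium clavulanate vs DMSO; 535 nm FRET as viability; concentration-effect curves classified.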", "values": [{"smiles": "IC(I)I", "ratio activity, negative = inhibition": "3.66% (inactive)"}, {"smiles": "CCCCC(C)(O)C/C=C/[C@H]1[C@H](O)CC(=O)[C@@H]1CCCCCCC(=O)OC", "note": "(some centres not stated)", "ratio activity, negative = inhibition": "-41.6% (inactive)"}, {"smiles": "CCC(=O)NCCC1CCc2ccc3c(c21)CCO3", "note": "(configuration not stated)", "ratio activity, negative = inhibition": "-4.66% (inactive)"}, {"smiles": "O=C(O)c1cc(=O)c2c3nc4ccccc4oc-3cc(=O)c2[nH]1", "ratio activity, negative = inhibition": "-6.83% (inactive)"}, {"smiles": "CC1(C)S[C@@H]2[C@H](NC(=O)[C@@H](NC(=O)N3CCNC3=O)c3ccccc3)C(=O)N2[C@H]1C(=O)O", "ratio activity, negative = inhibition": "-3.07% [at 17.1 µM] (inactive)"}, {"smiles": "CCCCC(CC)COC(=O)CC(C(=O)OCC(CC)CCCC)S(=O)(=O)O", "note": "(configuration not stated)", "ratio activity, negative = inhibition": "-1.6% (inactive)"}, {"smiles": "CC(Cc1ccc(O)c(O)c1)C(C)Cc1ccc(O)c(O)c1", "note": "(configuration not stated)", "Potency": "22.4 µM (active)"}, {"smiles": "O=S(=O)(O)c1ccc2c(N=Nc3ccc(S(=O)(=O)O)c4ccccc34)c(O)c(S(=O)(=O)O)cc2c1", "ratio activity, negative = inhibition": "5.78% (inactive)"}, {"smiles": "CC1(C)C(C=C(Cl)Cl)C1C(=O)OCc1cccc(Oc2ccccc2)c1", "note": "(configuration not stated)", "ratio activity, negative = inhibition": "-7.76% (inactive)"}, {"smiles": "O=C(COc1ccc(Cl)cc1)OCCNC12CC3CC(CC(C3)C1)C2", "ratio activity, negative = inhibition": "-0.334% (inactive)"}, {"smiles": "O=C(Nc1ccc(Br)cc1)c1cc(Br)c(Br)s1", "ratio activity, negative = inhibition": "-18% (inactive)"}, {"smiles": "Nc1ncnc2c1ncn2[C@@H]1O[C@H](COP(=O)(O)OP(=O)(O)OP(=O)(O)O)[C@@H](O)[C@H]1O", "ratio activity, negative = inhibition": "3.01% (inactive)"}, {"smiles": "CCCC(=O)O[C@]1(C(=O)CCl)[C@H](C)C[C@@H]2[C@H]3CCC4=CC(=O)C=C[C@]4(C)[C@@]3(F)C(=O)C[C@@]21C", "ratio activity, negative = inhibition": "-3.56% (inactive)"}, {"smiles": "CN(C)CCCN1c2ccccc2C(C)(C)c2ccccc21", "ratio activity, negative = inhibition": "-0.531% (inactive)"}, {"smiles": "O=C(O)CN(CCN(CC(=O)O)CC(=O)O)CC(=O)O", "ratio activity, negative = inhibition": "0.708% (inactive)"}, {"smiles": "COCC(=O)Nc1cc(Sc2ccccc2)ccc1N=C(NC(=O)OC)NC(=O)OC", "ratio activity, negative = inhibition": "0.507% (inactive)"}, {"smiles": "Oc1cc(O)c2c(c1)OC(c1ccc(O)c(O)c1)C(O)C2", "note": "(configuration not stated)", "ratio activity, negative = inhibition": "3.95% (inactive)"}, {"smiles": "C#C[C@]1(O)CC[C@H]2[C@@H]3CCC4=CCCC[C@@H]4[C@H]3C(=C)C[C@@]21CC", "ratio activity, negative = inhibition": "-5.9% (inactive)"}, {"smiles": "COC(C(=O)C(O)C(C)O)C1Cc2cc3cc(OC4CC(OC5CC(O)C(O)C(C)O5)C(O)C(C)O4)c(C)c(O)c3c(O)c2C(=O)C1OC1CC(OC2CC(OC3CC(C)(O)C(O)C(C)O3)C(O)C(C)O2)C(O)C(C)O1", "note": "(configuration not stated)", "Potency": "22.4 µM (active)"}, {"smiles": "Cc1ccccc1OCC(O)CNCCOc1ccc(C(N)=O)cc1", "note": "(configuration not stated)", "ratio activity, negative = inhibition": "-2.28% (inactive)"}, {"smiles": "Cc1c(C)c2c(c(C)c1O)CC[C@@](C)(CCC[C@H](C)CCC[C@H](C)CCCC(C)C)O2", "ratio activity, negative = inhibition": "-6.63% (inactive)"}, {"smiles": "CCCCCCCCCCCCCC[n+]1ccc(C)cc1", "Potency": "19.9 µM (active)"}, {"smiles": "CN1C(=O)CN2CCc3ccccc3C2c2cc(Cl)ccc21", "note": "(configuration not stated)", "ratio activity, negative = inhibition": "-5.36% (inactive)"}]}]}
